Experimental data published in PubChem BioAssay AID652208 (Broad Institute, 2013).
Potency and affinity values are given separately. Values without a mark were called inactive.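 The calls were made as follows: active = Loss of cell signal with fitted half-effect dose at or below twice the top valid tested dose; inconclusive = Poor fit, or flat fit from -70 to -30 percent; inactive = Half-effect above limit, rising signal, or flat within 30 percent.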

Test: viability loss in HEK293T cells – cell-based, cherry-picks, cytotoxicity control for HIV Vif inhibitor project, dose response (AID 652208);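 also: 0% = median neutral control wells and -100% = median staurosporine control wells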
Conditions: CellTiter-Glo luminescence, 24 h; series mostly up to 26 µM; activity change, negative = cytotoxicity: at the top concentration

| SMILES | activity change, negative = cytotoxicity [%] |
| --- | --- |
| CCN1c2ccccc2NC2C1C(C(C)=O)C(=O)N2c1ccc(Cl)cc1 (stereo not drawn) | -15.2 |
| O=S(=O)(Nn1cnnc1)c1ccccc1 | 6.03 |
| CCOc1ccc2nc(NS(=O)(=O)Cc3ccccc3)sc2c1 | -21.3 |
| CC(NC(=O)CSc1nc2c(c(C(F)(F)F)n1)CCc1ccccc1-2)c1ccccc1 (stereo not drawn) | -19.9 |
| CCOc1ccc(NC(=O)CN(C)C(=O)c2cc(S(=O)(=O)N3CCCCC3)ccc2Cl)cc1OCC | 9.74 |
| CCC1(CC)NC(=O)N(CC(=O)Nc2ccc(OCc3ccccc3)cc2)C1=O | -11.7 |
| COc1cc(C(=O)NCCc2cn3ccc(C)cc3n2)cc(OC)c1OC | 4.46 |
| Nc1nonc1-c1nc2ccccc2n1CC(=O)NC1CCCC1 | 4.56 |
| COc1ccc(CC(=O)OCC(=O)Nc2cccc(Br)c2)cc1 | 4.24 |
| c1ccc(-c2cn3nc(-c4ccccc4)c(-c4ccccc4)nc3n2)cc1 | -10.3 |
| CCn1c(SCc2nc3ccccc3c(=O)[nH]2)nc2ccccc2c1=O | -8.27 |
| O=C(Nc1ccnc(-c2cccnc2)n1)c1cccs1 | -0.234 |
| COc1cc(C2C3=C(COC3=O)Oc3cc4c(cc32)OCO4)cc(OC)c1O (stereo not drawn) | -15.8 |
| O=C(CN(C(=O)c1csnn1)c1ccc(F)cc1)NCc1ccc2c(c1)OCO2 | -5.58 |
| Cc1cccc(N2CCN(C(=O)c3cc4ccccc4oc3=O)CC2)c1C | 5.98 |
| O=c1[nH]c(=O)n(Cc2ccco2)c2c1C(C(F)(F)F)(C(F)(F)F)N=C(c1ccco1)N2 | -3.38 |
| COC(=O)c1sc(-c2ccc(Cl)cc2)cc1NC(=O)CSCC(=O)O | -1.52 |
| Cc1nc(-c2ccc(O)c(O)c2)cs1 | -6.88 |
| CC(C)(C)NC(=O)CN(Cc1ccc(F)cc1)C(=O)Cn1nnc(-c2ccc(F)cc2)n1 | -0.485 |

| SMILES | activity change, negative = cytotoxicity [%] |
| --- | --- |
| C=CCNc1sc(C(=O)c2ccc(Br)s2)c(N)c1C#N | -3.79 |
| CCN(CCCNC(=O)C1CCC(=O)N1Cc1ccc(C)cc1)c1cccc(C)c1 (stereo not drawn) | -8.75 |
| O=C(NNC(=O)c1cc2ccccc2oc1=O)c1ccccc1 | 6.51 |
| Cc1cccc2cc(CN(CC3CCCO3)C(=O)NC3CCCCC3)c(=O)[nH]c12 (stereo not drawn) | 6.93 |
| O=C(CSc1ncccn1)NC(=O)Nc1ccc2c(c1)OCCO2 | -4.69 |
| NS(=O)(=O)c1ccc(NC(=O)CCC(=O)N2CCOCC2)cc1 | 3.75 |
| COc1ccc2nc(N3C(=O)C(O)=C(C(=O)c4ccco4)C3c3ccccc3OC)sc2c1 (stereo not drawn) | 7.88 |
| CC(C)CN1C(=O)C(=O)N(CC(=O)c2ccc3c(c2)OCO3)C1=O | 6.18 |
| CCOc1ccc2c(C)c(C(=O)O)oc2c1OCC | 0.912 |
| Cc1nc(NC(=O)C(C)Oc2cccc(Cl)c2)sc1C(=O)N(C)C (stereo not drawn) | -12.6 |
| COc1ccc(CCNc2nnc(Sc3nnnn3-c3ccccc3)s2)cc1OC | -3.09 |
| O=C(NC1CCCc2ccccc21)c1ccccc1Br (stereo not drawn) | -14.9 |
| CCN1C(=O)c2cccc3c(S(=O)(=O)Nc4nc(C)cs4)ccc1c23 | 0.851 |
| COc1cc(-c2cc(=O)c3c(O)c(OC)c(OC)c(O)c3o2)ccc1O | 4.31 |
| Cc1nnc2ccc(-c3cccc(NS(=O)(=O)c4ccccc4Cl)c3)nn12 | -5.54 |
| COc1cc(NC(=O)c2ccc(C)cc2C)ccc1NC(=O)c1cccs1 | -17.1 |
| COc1ccc(/C=c2\s/c(=C/C(=O)c3ccc(C)cc3)[nH]c2=O)c(OC)c1 | -7.38 |
| CC(C)c1ccc(NC(=O)N2CCCC2C(=O)Nc2ccc(-n3cnnn3)cc2)cc1 (stereo not drawn) | 0.715 |
| COc1cc(CNCc2ccccc2)c(Br)cc1OC1CCCC1 | -16.3 |
